Test systems include SK-MEL-2 melanoma; EKVX NSCLC; SN12C renal; UO-31 renal; TK-10 renal; ACHN renal; CAKI-1 renal; CCRF-CEM leukemia; MOLT-4 leukemia; A498 renal.
Common to all, as to assay: NCI-60 one-dose screen, 48 h (100 = growth as untreated, 0 = no growth, -100 = all killed)
Settings in all cases: 10 µM unless noted

The panel holds about 83,000 compounds, 20% with a hit somewhere; the sample as a whole holds those more often.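 For each line, cells grew in 96-well plates with the test compound present at a single concentration for 48 hours.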 A number with no mark means an inactive call. Active and inactive are the calls of the source. The calls were made as follows: active = growth percent below 10; inactive = the rest.

Take `CCSc1sc(-c2ccc(C)cc2)nc1[P+](c1ccccc1)(c1ccccc1)c1ccccc1`: the growth was -56.9% (active) with SK-MEL-2 melanoma; 6.99% (active) in the assay on EKVX NSCLC; 2.07% (active) with SN12C renal; -33% (active) with UO-31 renal; -6.69% (active) with TK-10 renal; -44.8% (active) with ACHN renal. Moreover, the growth in the assay on CAKI-1 renal was -9.03% (active); in the assay with CCRF-CEM leukemia it was 8.77% (active); in the assay on MOLT-4 leukemia, -48.8% (active).

On to `COc1cccc(-c2nn(-c3ccccc3)cc2-c2ccnc(NCCCNS(=O)(=O)c3ccc(C(F)(F)F)cc3)c2)c1`, for which the growth with SK-MEL-2 melanoma is 19.3%; in the assay on EKVX NSCLC it was 46.5%; in the assay on SN12C renal, 23%; in the assay on UO-31 renal, 11.3%; in the assay with TK-10 renal, 42.1%; with ACHN renal, 22.4%. In addition, the growth is 27.2% with CAKI-1 renal, 16.8% in the assay with CCRF-CEM leukemia and -0.667% (active) with MOLT-4 leukemia.

As for `COC(=O)[C@]12CC[C@@H](C)[C@H](C)[C@@H]1C1=CC[C@@H]3[C@@]4(C)C[C@@H](O)[C@H](O)[C@@](C)(CO)C4=CC[C@@]3(C)[C@]1(C)CC2`, the growth with SK-MEL-2 melanoma is -36.9% (active); in the assay with EKVX NSCLC, -71.8% (active); in the assay on SN12C renal, -71.5% (active); in the assay on UO-31 renal, -48.9% (active); with TK-10 renal, -17.7% (active); in the assay on ACHN renal, -83.7% (active). Also, the growth in the assay with CAKI-1 renal was -10.2% (active); in the assay with MOLT-4 leukemia it was -47.4% (active).

As to `Cc1ccc(-c2nc([P+](c3ccccc3)(c3ccccc3)c3ccccc3)c(N3C[C@H]4C[C@H](C3)c3cccc(=O)n3C4)o2)cc1`, the growth in the assay on SK-MEL-2 melanoma was 87.7%; in the assay with EKVX NSCLC, 80.6%; in the assay on SN12C renal, 95.2%; in the assay on UO-31 renal it was 83.6%; in the assay on TK-10 renal it was 98.8%; in the assay with ACHN renal, 109%. Moreover, the growth is 98.5% in the assay on CAKI-1 renal, 78.4% in the assay with CCRF-CEM leukemia and 96.6% in the assay with MOLT-4 leukemia.

With `COc1cc(-c2cc3ncccc3c3nc(OCCN(C)C)c4cccnc4c23)cc(OC)c1OC`, the growth in the assay on SK-MEL-2 melanoma was 19.8%; in the assay with EKVX NSCLC, 32.8%; with SN12C renal, 2.68% (active); with UO-31 renal, -70% (active); in the assay with TK-10 renal, -82.7% (active); in the assay with ACHN renal it was -74.5% (active). Besides, the growth in the assay with CAKI-1 renal is -37.3% (active); with CCRF-CEM leukemia, 14.5%; in the assay with MOLT-4 leukemia, 2.03% (active).

On to `CC(=O)N1N=C(c2ccc(C)cc2)CC1c1ccc(Oc2ccc(Br)cc2)cc1` (stereo not drawn), for which the growth is 106% in the assay on SK-MEL-2 melanoma; 83.1% with EKVX NSCLC; 78.5% in the assay on SN12C renal; 39.2% in the assay on UO-31 renal; 71.1% in the assay with TK-10 renal; 99.5% in the assay with ACHN renal. Further, the growth in the assay on CAKI-1 renal was 74.6%; in the assay with CCRF-CEM leukemia, 93.2%; in the assay on MOLT-4 leukemia, 71.3%.

As for `Cn1cc(-c2csc(-c3cn(CCN)c4ccc(F)cc34)n2)c2cccnc21`, the growth with SK-MEL-2 melanoma was 93.3%; with EKVX NSCLC, 55.9%; in the assay with SN12C renal, 76%; in the assay on UO-31 renal, 58.3%; in the assay on TK-10 renal, 121%; in the assay on ACHN renal, 60.9%. Besides, the growth in the assay with A498 renal was 82.4%; with CCRF-CEM leukemia, 34.3%; in the assay with MOLT-4 leukemia, 12.1%.

On to `CCCCC[C@H]1CC=C2C(=O)C(Cl)=C[C@@H]2CC=CCCCC(=O)O[C@@H](CCCCC)CC=C2C(=O)C(Cl)=C[C@@H]2CC=CCCCC(=O)O[C@@H](CCCCC)CC=C2C(=O)C(Cl)=C[C@@H]2CC=CCCCC(=O)O1`, for which the growth in the assay on SK-MEL-2 melanoma is 91.4% [8 µM]; in the assay with EKVX NSCLC it was 96.6% [8 µM]; in the assay on SN12C renal it was 43.1% [8 µM]; in the assay with UO-31 renal, 76.3% [8 µM]; with TK-10 renal, 151% [8 µM]; with ACHN renal, 69.6% [8 µM]. Further, the results for the growth with A498 renal, in the assay on CCRF-CEM leukemia and in the assay with MOLT-4 leukemia were 106% [8 µM], 7.3% [8 µM] (active) and 10.4% [8 µM], respectively.

Consider `COc1ccc2c(c1)c(-c1nc(-c3c[nH]c4ncccc34)cs1)cn2CCCN1CCCCC1`, for which the growth is 73.6% in the assay with SK-MEL-2 melanoma; 51.2% in the assay on EKVX NSCLC; 58% in the assay with SN12C renal; 36.5% with UO-31 renal; 77.5% in the assay with TK-10 renal; 22.3% in the assay on ACHN renal. For the same compound, the growth in the assay with A498 renal was 66.1%; in the assay with CCRF-CEM leukemia, -0.15% (active); in the assay with MOLT-4 leukemia, -18.9% (active).

Turning to `N#C/C(=C\c1ccc(-c2ccc(F)cc2)o1)c1nc(-c2ccco2)cs1`, the growth in the assay with SK-MEL-2 melanoma was 108%; in the assay with EKVX NSCLC it was 40.2%; in the assay with SN12C renal, 101%; with UO-31 renal, 69.8%; in the assay on TK-10 renal, 64.2%; in the assay on ACHN renal, 98.1%. Further, the growth was 107% with A498 renal, 84.2% in the assay on CCRF-CEM leukemia and 91.6% with MOLT-4 leukemia.

As to `O=C(NC1=CC(=O)c2ccccc2C1=O)c1ccccc1`, the growth in the assay with SK-MEL-2 melanoma is 0.417% (active); with EKVX NSCLC it was 9.48% (active); in the assay on SN12C renal, 29.2%; in the assay on UO-31 renal, -47.5% (active); in the assay on TK-10 renal it was 53.3%; in the assay on ACHN renal, 2.6% (active). For the same compound, the figures for the growth in the assay with A498 renal, in the assay on CCRF-CEM leukemia and in the assay on MOLT-4 leukemia were 53.3%, 8.93% (active) and -16.9% (active), respectively.

With `O=C(O)/C(=C/c1ccc(O)cc1)c1ccccc1`, the growth was 105% with SK-MEL-2 melanoma; 105% in the assay with EKVX NSCLC; 96.9% in the assay with SN12C renal; 68.9% with UO-31 renal; 98.3% in the assay on TK-10 renal; 101% with ACHN renal. Also, the growth in the assay with A498 renal was 93.2%; with CCRF-CEM leukemia, 94.5%; in the assay on MOLT-4 leukemia, 97.5%.

With `Cn1cc(-c2csc(-c3cn(CCCN4CCCCC4)c4ccc(Br)cc34)n2)c2cccnc21`, the growth is 37% with SK-MEL-2 melanoma; 49.6% in the assay on EKVX NSCLC; -31.3% (active) in the assay on SN12C renal; -93.9% (active) with UO-31 renal; 26.7% in the assay with TK-10 renal; -61.1% (active) in the assay with ACHN renal. The growth in the assay with A498 renal was 79.1%; in the assay with CCRF-CEM leukemia it was -23.8% (active); in the assay with MOLT-4 leukemia it was -46.3% (active).

`Cn1cc(-c2csc(-c3cn(CCCN4CCCCC4)c4ccccc34)n2)c2cccnc21`: the growth in the assay with SK-MEL-2 melanoma was 101%; with EKVX NSCLC, 70.8%; with SN12C renal, -70.9% (active); in the assay with UO-31 renal, -90.2% (active); in the assay on TK-10 renal it was -84.3% (active); in the assay on ACHN renal it was -97.4% (active). In addition, the growth in the assay on A498 renal was 82.6%; with CCRF-CEM leukemia it was -27.9% (active); in the assay on MOLT-4 leukemia, -50.5% (active).

For `Cn1c2c(Cl)c(Cl)ccc2c2c(C#N)c[nH]c(=O)c21`, the growth is 97.3% in the assay with SK-MEL-2 melanoma; 98.9% in the assay on EKVX NSCLC; 95.9% in the assay with SN12C renal; 89.9% in the assay on UO-31 renal; 119% in the assay with TK-10 renal; 93.4% with ACHN renal. In addition, the growth was 89.5% in the assay with A498 renal, 39.2% in the assay on CCRF-CEM leukemia and 95.7% in the assay on MOLT-4 leukemia.

On to `Cc1ccc2oc(=O)cc(-c3sc(N4CCCCC4)nc3-c3ccccc3)c2c1`, for which the growth with SK-MEL-2 melanoma is 93.7%; in the assay with EKVX NSCLC, 90.4%; in the assay on SN12C renal, 50.2%; in the assay on UO-31 renal it was 58%; in the assay with TK-10 renal, 161%; in the assay on ACHN renal it was 84.3%. Besides, the growth is 109% in the assay on A498 renal, 104% with CCRF-CEM leukemia and 97.3% in the assay with MOLT-4 leukemia.

For the compound `c1cnc2[nH]cc(-c3csc(-c4cn(CCCN5CCCCC5)c5ccccc45)n3)c2c1`, the growth in the assay with SK-MEL-2 melanoma is 93.7%; with EKVX NSCLC, 65.8%; with SN12C renal, 63.4%; with UO-31 renal it was 43.8%; in the assay with TK-10 renal, 115%; in the assay with ACHN renal it was 60.2%. Moreover, the growth in the assay on A498 renal was 83.8%; in the assay on CCRF-CEM leukemia, 6.17% (active); in the assay with MOLT-4 leukemia it was -10.6% (active).

For the compound `CC1=NN(c2ccc(S(=O)(=O)O)cc2Cl)C(=O)C1`, the growth is 112% in the assay with SK-MEL-2 melanoma; 101% in the assay with EKVX NSCLC; 100% with SN12C renal; 89.2% with UO-31 renal; 101% with TK-10 renal; 105% in the assay with ACHN renal. Besides, the results for the growth with A498 renal, in the assay with CCRF-CEM leukemia and in the assay on MOLT-4 leukemia were 102%, 99.1% and 123%, respectively.

On to `O=C1c2ccccc2NC(c2cn(-c3ccccc3)nc2-c2cccs2)N1Cc1ccccc1` (stereo not drawn), for which the growth in the assay with SK-MEL-2 melanoma is 74%; with EKVX NSCLC, 72.1%; in the assay with SN12C renal, 90.8%; with UO-31 renal, 57.5%; in the assay with TK-10 renal it was 91.1%; in the assay with ACHN renal it was 86.2%. Besides, the figures for the growth in the assay on A498 renal, in the assay on CCRF-CEM leukemia and with MOLT-4 leukemia were 84%, 95.6% and 55.1%, respectively.

Consider `O=C1c2ccccc2NC(c2cn(-c3ccccc3)nc2-c2cccnc2)N1Cc1ccccc1` (stereo not drawn), for which the growth in the assay on SK-MEL-2 melanoma was 88%; in the assay with EKVX NSCLC, 81.3%; in the assay with SN12C renal it was 87.3%; with UO-31 renal, 65.4%; in the assay with TK-10 renal, 105%; with ACHN renal it was 102%. Also, the values for the growth with A498 renal, with CCRF-CEM leukemia and in the assay on MOLT-4 leukemia were 92%, 91.5% and 67.9%, respectively.

As for `C=C(C)[C@@H]1CC[C@]2(C(=O)OC)CC[C@]3(C)[C@H](CC[C@@H]4[C@@](C)(CC/C(N)=N/O)[C@H](C(=C)C)CC[C@]43C)[C@@H]12`, the growth is 97.9% in the assay with SK-MEL-2 melanoma; 97% in the assay on EKVX NSCLC; 97.2% in the assay on SN12C renal; 93% in the assay on UO-31 renal; 105% with TK-10 renal; 101% in the assay with ACHN renal. Further, the growth with A498 renal was 95.1%; in the assay with CCRF-CEM leukemia it was 107%; in the assay on MOLT-4 leukemia, 92.4%.

Values taken from PubChem BioAssay (NCI).
